Assay [1] in a line: Cell Viability - MRC5 (AID 434; calls by dose curve;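 note: potency is the fitted concentration of half-maximal effect; cells exposed to compound for 40 hours at 37 °C; potency reflects cytotoxicity seen as loss of intracellular ATP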). To be noted: MRC5 lung fibroblast viability, qHTS. In outline: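 ATP luminescence read-out (CellTiter-Glo, 20 min RT) after 40 hr, 37 °C compound exposure of 1500 MRC5 cells/well. Data normalized to DMSO (basal) and 100 uM tamoxifen (100% inhibition); AC50 from standard Hill equation.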
For orientation: qHTS replaces the single test concentration by a dilution series.

Assay [2] in a line: Cellular Toxicity (caspase-3) HepG2 (AID 654).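 Note: cells exposed to compound for 16 hours before reading; 0% = DMSO alone and 100% = caspase signal from 100 µM tamoxifen.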 To be noted: HepG2 caspase-3 activation, luminescence; series mostly up to 92.2 µM. In outline:
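Caspase 3/7 activation in HepG2 is measured as rising luminescence after a 16 hr treatment at 37 °C. Values are scaled between DMSO basal and 100 uM tamoxifen, and AC50 is fitted with the Hill equation.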

Assay [3] in a line: Cellular Toxicity (caspase-3) HUV-EC-C (AID 656). To be noted: HUV-EC-C cells, caspase-3 activation (apoptosis); series mostly up to 92.2 µM. In short, it runs like this: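 Read-out: luminescence proportional to caspase 3/7 activity, measured 20 min after adding Caspase-Glo 3/7 reagent. Cells (HUV-EC-C) had received compound for 16 hr at 37°C. Increases relative to DMSO and 100 uM tamoxifen gave concentration-response AC50 values.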

The nature of assay [4]: Cellular Toxicity (caspase-3) MRC-5 (AID 659). As to conditions: MRC-5 cells, luminescence, normalized: DMSO 0%, 10 µM staurosporine 100%; series mostly up to 91.7 µM. In outline: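 MRC-5 fibroblasts, 1500/well; 16 h cpd, 37 °C; Caspase-Glo 3/7, 1 h RT; lumi read. Norm: DMSO = 0%, 10 uM staurosporine = 100%. Hill-fit AC50 from qHTS conc-response.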
Assay [5] in a line: Cellular Toxicity (caspase-3) SK-N-SH (AID 661). To be noted: SK-N-SH caspase-3 activation, qHTS, DMSO as zero, staurosporine as full; series mostly up to 91.7 µM. In short, it runs like this: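 Cells were seeded and incubated 5 hr at 37 °C, dosed with compound over a concentration range for 16 hr, then given Caspase-Glo 3/7 reagent for 1 hr at room temperature before luminescence reading.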

A short description of assay [6]: Cellular Toxicity (caspase-3) Hek293 (AID 664).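 Note: cells exposed to compound for 16 h at 37 °C before readout.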 To be noted: HEK293 caspase-3 activation, DMSO = 0%, 100 µM tamoxifen = 100%; at 92.2 µM (top of the series). In outline: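 qHTS, HEK293 (human embryonic kidney), 16 h cpd exposure in complete medium. Caspase-3/7 activation = luminescence increase; normalized to DMSO/100 uM tamoxifen; Hill-fit AC50.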
Assay [7] in a line: Cellular Toxicity (caspase-3) N2a (AID 665).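 Note: compound exposure lasted 16 h at 37 °C before readout.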 To be noted: N2a cells, luminescence, normalized: DMSO 0%, 10 µM staurosporine 100%; series mostly up to 92.2 µM. In outline: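 Caspase-3/7 activation, measured as increased luminescence from aminoluciferin release, is quantified in mouse N2a cells exposed to compounds for 16 h. Values are normalized to DMSO and 10 uM staurosporine, with AC50 derived by Hill modelling.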

Assay [8] can be described thus: Cellular Toxicity (caspase-3) Renal Proximal Tubule (AID 667).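 Note: cells exposed to compound for 16 hours at 37 °C before detection.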 To be noted: renal proximal tubule cells, primary cells freshly taken from rat; Potency: caspase-3 activation; series mostly up to 91.7 µM. In outline: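 In qHTS format, rat primary proximal tubule cells seeded at 1000 per well are exposed to compounds for 16 hours at 37 °C. An increase in Caspase-Glo 3/7 luminescence indicates caspase activation.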

A short description of assay [9]: MultiTox-Fluor Cytotoxicity Assay - LYMP1-001 - Dead Cells (AID 946).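 Note: 0% = DMSO and 100% = tetraoctylammonium bromide.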 As to conditions: LYMP1-001 lymphoblastoid cells, dead-cell protease fluorescence; series mostly up to 92.2 µM. In short, it runs like this: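 LYMP1-001 lymphoblastoid cells (2500/well) treated 16 h at 37 C. Dead-cell protease cleavage of bis-AAF-R110 read at Ex/Em 485/520. Normalized to DMSO and 15 uM tetraoctylammonium bromide; AC50 from Hill fits.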

Assay [10] is described as follows: MultiTox-Fluor Cytotoxicity Assay - LYMP1-003 - Dead Cells (AID 961).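 Note: 0% = DMSO and 100% = tetraoctylammonium bromide; nearly all actives have a fitted effect of over 70% in size.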 As to conditions: LYMP1-003 lymphoblastoid cells, dead-cell protease fluorescence; series mostly up to 92.2 µM. In short, it runs like this:
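LYMP1-003 human lymphoblastoid cells (2500/well) exposed to compound 16 h at 37 C in complete medium; dead-cell protease read with bis-AAF-R110 fluorescence (Ex/Em 485/520) after 60 min at room temperature. Normalized to DMSO and 15 uM tetraoctylammonium bromide; AC50 from Hill fit.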

A short description of assay [11]: MultiTox-Fluor Cytotoxicity Assay - LYMP1-003 - Live Cells (AID 962).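 Note: 0% = DMSO only and full loss = 92 µM tetraoctylammonium bromide; cytotoxic hits lower the live-cell protease signal.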 To be noted: LYMP1-003 lymphoblastoid cells, MultiTox-Fluor live-cell protease fluorescence; series mostly up to 92.2 µM. In outline:
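Acute cytotoxicity is scored as a drop in live-cell protease activity in human lymphoblastoid LYMP1-003 cells after 16 hr compound exposure at 37 C. AC50 values come from Hill-equation modelling of concentration-response data.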

Assay [12] can be described thus: Cell Viability - LYMP1-003 - Assay at 24 hr (AID 963).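 Note: plate controls were DMSO only for no effect and tetraoctylammonium bromide positive control for full effect.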 To be noted: LYMP1-003 lymphoblastoid cell viability; series mostly up to 92.2 µM. In outline: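 Cytotoxicity is scored as a concentration-dependent fall in ATP-linked luciferase signal in human lymphoblastoid LYMP1-003 cells treated 24 hr at 37 C in complete culture medium.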
The nature of assay [13]: Cell Viability - LYMP1-002 - Assay at 24 hr (AID 993). Note: % is set by controls: 0 for no effect and ±100 for the full control effect. As to conditions: LYMP1-002 lymphoblastoid cells viability; series mostly up to 92.2 µM. In outline:
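Acute toxicity is measured as concentration-dependent loss of cellular ATP in a human lymphoblastoid line (Coriell LYMP1-002) after 24 h treatment in complete medium. ATP is quantified by luciferase luminescence and AC50 derived by Hill modelling.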

Assay [14] can be described thus: qHTS Assay for Identification of Small Molecule Inducers of Hypoxia Response (AID 2120; active = well fitted curve in the direction sought with a large enough effect in the signal ratio, with a control signal flat, not every such curve was filed as active; the % refers to the signal ratio; note: 0% is about no effect). As to conditions: hypoxia response reporter cells, beta-lactamase ratio readout; series mostly up to 104 µM. In short, it runs like this:
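Cell-based qHTS for reporter induction: hypoxia response element controlled beta-lactamase in ME-180 cells. Compounds incubated 17 h at 37 degrees C; activity from blue/green (460/530 nm) ratio, inducers ranked by AC50.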

Assay [15] has as its target Peroxisome proliferator-activated receptor alpha (Homo sapiens) (UniProt Q07869). The experiment in a line: qHTS assay for small molecule agonists of the peroxisome proliferator-activated receptor alpha (PPARalpha) signaling pathway (AID 651778). Note: % of control where 0% means no effect. To be noted: PathHunter PPARalpha complementation, chemiluminescence, 6 h; max response: stronger effect = higher value. In outline: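 Enzyme-fragment complementation assay in which ligand-bound PPARalpha translocates and forms an active enzyme that generates chemiluminescence. Cells were plated overnight, exposed to compound for 6 hr at 37 C, and then given detection reagent for 60 min at room temperature.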

Assay [16] in a line: qHTS assay for small molecule agonists of the antioxidant response element (ARE) signaling pathway measured by Nrf2-dependant transcriptional activity - cell viability counter screen (AID 720653; active = well fitted curve in the direction sought with a large enough effect in the repeat runs; an effect the other way counts as inactive or inconclusive; note: % is set by controls: 0 for no effect and ±100 for the full control effect). To be noted: ARE-bla HepG2 viability, CellTiter-Glo ATP luminescence, 16 h; max response: stronger effect = lower value. In short, it runs like this:
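ARE-bla HepG2 cells treated with compounds for 16 h at 37C; this counter screen measures viability as intracellular ATP by CellTiter-Glo luminescence after 30 min at room temperature.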

Assay [17] is described as follows: qHTS assay for cell viability of HEK293 cells (AID 743288). Note: % is set by controls: 0 for no effect and ±100 for the full control effect; nearly all actives have a fitted effect of over 50% in size. To be noted: ATP luminescence (CellTiter-Glo), 18 h; max response: stronger effect = lower value. In outline:
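Quantitative high-throughput screen: compounds were pinned onto parental HEK293 cells (2,000 per well) after a minimum 5 h settling at 37 C, incubated 18 h at 37 C, and intracellular ATP measured by luciferase luminescence.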

Assay [18] is described as follows: qHTS assay for cell viability of the p53RE-bla HCT-116 cell line (AID 743292). Note: % is set by controls: 0 for no effect and ±100 for the full control effect; nearly all actives have a fitted effect of over 55% in size. As to conditions: p53RE-bla HCT-116 viability, ATP luminescence, 16 h; series mostly up to 95 µM. In outline: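 HCT-116 p53RE-bla cells seeded 4,000/well; 5 h at 37 C; compound (DMSO) added; 16 h at 37 C; CellTiter-Glo added, 30 min RT; luminescence read.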
A short description of assay [19]: Cell Viability - HUV-EC-C (AID 542).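 Note: cells exposed to compound for 40 hours; % is set by controls: 0 for no effect and ±100 for the full control effect; nearly all actives have a fitted effect of over 35% in size.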 As to conditions: HUV-EC-C endothelial cell viability, qHTS; series mostly up to 92.2 µM. In outline: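 Cells were seeded at 1000 per well and incubated 5 hr at 37 °C before compound addition. After 40 hr at 37 °C, CellTiter-Glo reagent was added for 20 min and luminescence read. AC50 values came from Hill-equation modelling.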

Assay [20] can be described thus: Cellular Toxicity (caspase-3) NIH 3T3 (AID 666).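 Note: caspase signal read after 16 h compound exposure; 0% = DMSO basal and 100% = 100 µM tamoxifen stimulation.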 As to conditions: NIH 3T3 caspase-3 activation, apoptosis/toxicity, 0% DMSO, 100% is 100 µM tamoxifen; series mostly up to 92.2 µM. In short, it runs like this: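 Cells were plated at 1000 per well and incubated 5 hr at 37°C, then compound was added for 16 hr. Caspase-Glo 3/7 reagent followed for 20 min at room temperature before luminescence was read.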

Results on six molecules are retold here after PubChem BioAssay (NCATS).

A number with no mark means an inactive call. Results filed as inconclusive are left out. Activity calls are given as the source filed them. Unless noted, calls come from the whole dose curve; as a rule, active = well fitted curve in the direction sought with a large enough effect; inconclusive = small, poorly fitted or top-dose-only effect, or another doubt; inactive = no such curve, though single readings can be large; an effect the other way counts as inactive or inconclusive. A value given as a limit tells only on which side of the number the result lay.

Peroxisome proliferator-activated receptor alpha (Homo sapiens), sequence (Q07869 whole entry, looked up, the tested form may be a part): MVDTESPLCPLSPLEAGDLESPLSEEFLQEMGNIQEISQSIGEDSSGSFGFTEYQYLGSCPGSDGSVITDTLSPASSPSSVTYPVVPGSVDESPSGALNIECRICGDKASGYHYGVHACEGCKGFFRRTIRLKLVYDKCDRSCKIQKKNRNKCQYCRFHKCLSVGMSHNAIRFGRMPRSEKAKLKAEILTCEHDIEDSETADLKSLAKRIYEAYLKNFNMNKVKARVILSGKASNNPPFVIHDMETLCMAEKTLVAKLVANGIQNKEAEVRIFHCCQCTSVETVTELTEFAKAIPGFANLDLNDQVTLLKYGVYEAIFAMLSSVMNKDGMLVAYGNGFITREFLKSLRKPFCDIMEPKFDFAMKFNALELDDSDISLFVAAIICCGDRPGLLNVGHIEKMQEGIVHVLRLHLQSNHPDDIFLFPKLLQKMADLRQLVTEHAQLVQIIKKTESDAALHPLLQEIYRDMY

Take `Nc1ccc(N=Nc2ccccc2)c(N)c1`: the Potency in assay [1] is over 92 µM. Besides, the Potency result in [2], in assay [3], in assay [8], in assay [9], in assay [10] and in [11] was “inactive” in each case. For the same molecule, the Potency result in [12], in assay [13], in assay [14] and in assay [18] was “inactive” each time. Further, the molecule was called inactive in assay [4], in assay [5] and in assay [7]. Further, the caspase-3 activation in assay [6] is -11.8%. The max response in assay [15] was -3.41%; in assay [16], -16.9%; in assay [17], -22.9%.

Regarding `Brc1cc(Br)c(Oc2cc(Br)c(Br)cc2Br)cc1Br`, the Potency in assay [1] was over 92 µM. In addition, the Potency entry in assay [19], in assay [2], in assay [3], in assay [8], in assay [9] and in assay [10] was “inactive” throughout. In addition, the Potency result in assay [11], in assay [12], in assay [13], in [14] and in assay [18] was “inactive” throughout. Besides, the outcome in assay [4], in assay [5], in [7] and in assay [20] was inactive. Moreover, in [6], the caspase-3 activation was 0.345%. The max response in assay [15] is -1.94%; in assay [16], -7.08%; in assay [17] it was -23.2%.

Regarding `CC(C)(C)C(=O)C1C(=O)c2ccccc2C1=O`, in [1], the Potency was over 92 µM. Besides, the Potency entry in [19], in assay [2], in assay [3], in [8], in [9] and in assay [10] was “inactive” in each case. Also, the Potency entry in [11], in [12], in assay [13], in assay [14] and in assay [18] was “inactive” throughout. Further, the call in [4], in assay [5], in assay [7] and in assay [20] was inactive. The caspase-3 activation in assay [6] was -1.93%. Moreover, the figures for the max response in assay [15], in [16] and in assay [17] were 0.134%, -24.2% and -22.9%, respectively.

As to `C=CC(=O)CC`, in assay [1], the Potency was over 92 µM. The Potency entry in assay [19], in assay [2], in assay [3], in assay [8], in assay [9] and in assay [10] was “inactive” in each case. The Potency entry in assay [11], in [12], in assay [13], in assay [14] and in [18] was “inactive” in each case. Also, the call in [4], in assay [5], in [7] and in assay [20] was inactive. Besides, the caspase-3 activation in assay [6] is 0.103%. For the same molecule, the max response in [15] was 8.86%; in assay [16], -0.839%; in [17] it was -3.35%.

For `O=C1c2ccccc2C(=O)C1(O)O`, the Potency in [1] was 44.8 µM (active). Moreover, the Potency result in [19], in assay [2], in assay [3], in assay [8], in assay [9] and in [10] was “inactive” throughout. Moreover, the Potency result in assay [11], in assay [12], in [13], in assay [14] and in assay [18] was “inactive” each time. Also, the molecule was classed as inactive in assay [4], in [5], in [7] and in assay [20]. Moreover, in assay [6], the caspase-3 activation was 0.893%. The max response in assay [15] was 0.0449%; in assay [16], -29.9%; in assay [17] it was -12.1%.

As for `Cc1ccccc1OCC1CO1` (stereo not drawn), the Potency in assay [1] was over 92 µM. In addition, the Potency entry in [19], in assay [2], in assay [3], in assay [8], in [9] and in assay [10] was “inactive” in each case. The Potency result in [11], in [12], in assay [13], in assay [14] and in assay [18] was “inactive” each time. The outcome in assay [4], in assay [5], in assay [7] and in [20] was inactive. Moreover, the caspase-3 activation in [6] was 0.226%. The max response in [15] is -1.41%; in assay [16], 0.854%; in assay [17], -12.7%.
